KKLEB cytotox = counter-screen for CF NF-kB inhibitors: cytotoxicity. KKLEB CF airway cells viability, ATPlite luminescence, overnight; stronger effect = lower value; cells stimulated with P. aeruginosa culture filtrate. activity change (cytotoxicity), % at 5 µM. 360,000 compounds, 0.36% hits. AID 602141;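 active = corrected activity change at or below -50% at 5 µM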
CF NFkB block = blocks PAF-induced NF-kB reporter in cystic fibrosis cells. 360,000 compounds, 0.86% hits. inhibition, % at 5 µM. KKLEB NF-kB-GFP reporter, GFP fluorescence overnight. AID 588850;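 active = at least 50% inhibition at 5 µM, scaled per plate between neutral and stimulator controls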;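 note: PAF is a Pseudomonas aeruginosa culture filtrate used as stimulus; plate controls were PAF-stimulated DMSO wells for no effect and unstimulated DMSO wells for full effect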
TRPM1 prom inh = MITF TRPM1 promoter inhibition in SK-MEL-5 cells; SK-MEL-5 TRPM1 promoter luciferase, 24 h; inhibition, % at 12.5 µM; 330,000 compounds, 0.83% hits; AID 488899;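 active = mean inhibition across replicates of 60% or more, whatever share of single replicates reaches that level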
HIF-2a inh = HIF-2a inhibition; 786-0 RCC cells HIF-2a reporter, luciferase luminescence, overnight; inhibition, % at 18.8 µM; 360,000 compounds, 0.72% hits; AID 624352;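 active = inhibition of the luminescence signal of 40% or more relative to plate controls, in a single-dose primary screen at 18.75 µM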
Shn3 inh set2 = inhibitors of Schnurri-3 3'UTR reporter in osteoblasts; Clone20 osteoblast Shn3 3'UTR firefly luciferase, 24 h; 360,000 compounds, 0.52% hits; inhibition, % at 12.5 µM;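 active = mean inhibition of at least 75% with every replicate also reaching 75%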;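 note: 0% = median of neutral control wells and 100% = pilot-screen positive control compound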
Peg3 prom inh = Peg3 promoter activity inhibition. AID 588405. HeLa PEG-Prom luciferase reporter, luminescence, overnight. 360,000 compounds, 1.7% hits. inhibition, % at 20 µM;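 active = inhibition of at least 50% at 20 µM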
* = called active by the depositor; . = not tested or not shown. Most compounds without a hit are left out; they make up all but 2.8% or so of the library.

SMILES	KKLEB cytotox	CF NFkB block	TRPM1 prom inh	HIF-2a inh	Shn3 inh set2	Peg3 prom inh
Cc1ccc(C(=O)CCS(=O)(=O)c2ccc(F)cc2)cc1	-11	32	-4	7	9	60*
Cc1ccc(Cn2nc(C)c(NC(=O)CSc3nc4c(c(C(F)(F)F)n3)CCc3ccccc3-4)c2C)cc1	6	13	-11	13	0	50*
Cc1ccc(-c2nnn(CC(=O)Nc3ccc(S(=O)(=O)N4CCC(C)CC4)cc3)n2)cc1	-8	-6	12	2	73	63*
Cc1ccccc1-c1cc(C(=O)Nc2sc(C(=O)OC(C)C)c(C)c2C#N)c2ccccc2n1	-54*	56*	43	3	71	31
COc1cc(OC)c(C(=O)C=Cc2ccc(OC)c(OC)c2)c(OC)c1	-13	35	21	37	-12	16
O=C(N/N=C/c1cccs1)c1ccccn1	15	-1	-48	-84	-32	-142
COc1cc2c(cc1OC)CN(C1CC(=O)N(c3c(C)cccc3C)C1=O)CC2 (configuration not stated)	7	3	-5	14	2	1
COc1cc(SC)ccc1C(=O)Nc1ccc(Cl)cn1	-69*	-17	59	53*	-14	28
Cc1cc(C(=O)COC(=O)C2=NNC(=O)CC2)c(C)n1-c1ccccc1	7	-10	31	10	5	-18
Cc1cc(Cl)ccc1OCCCC(=O)Nc1ccc(S(=O)(=O)Nc2ncccn2)cc1	1	2	-1	11	-38	10
O=C(Nc1ccc(Cl)c(S(=O)(=O)N2CCOCC2)c1)c1n[nH]c(=O)c2ccccc12	-28	29	14	13	-5	16
C[C@H]1CN([C@@H](C)CO)C(=O)CCCn2nncc2CO[C@H]1CN(C)S(=O)(=O)c1ccc(C#N)cc1	22	-20	.	7	-4	-2
CCn1c(/C=C/c2cc(Br)ccc2O)nc2ccccc2c1=O	-10	30	15	22	-2	68*
Cc1ccc2c(c1)c1c(n2CC(O)Cn2ccnc2C)C(=O)CCC1 (configuration not stated)	-16	-6	6	-6	7	10
CCCCCCCCCCn1c2c(c(=N)c3c1CCC3)CCC2	-64*	59*	81*	64*	71	98*
CC1CCCC(C)N1CCCNC(=O)c1cc2c(s1)-c1ccccc1OC2 (configuration not stated)	-23	10	61*	-8	-1	79*
CCOC(=O)C1CN(C(=O)OCC)CC1=NNC(N)=O (configuration not stated)	0	-19	.	11	-2	9
CCC(=O)Nc1ccc(C(=O)CN2C(=O)NC3(CCOc4ccccc43)C2=O)cc1 (configuration not stated)	12	-40	.	1	-6	8
Cc1ccccc1Cn1c(C)c(C(=O)NCC(C)C)sc1=O	4	-31	.	-5	2	8
CC(=O)N1CCc2c(sc(NC(=O)c3ccc([N+](=O)[O-])o3)c2C#N)C1	-64*	98*	95*	-11	13	109*
CC1(c2ccccc2)O[C@@H]2C[C@H]3[C@@H]4CCC5=CC(=O)C=C[C@]5(C)[C@@]4(F)[C@@H](O)C[C@]3(C)[C@]2(C(=O)CO)O1 (some centres not stated)	38	72*	-1	29	11	11
CCCCN(CCCC)c1nc(-c2ccncc2)nc2ccccc12	-17	-4	-2	29	30	52*
Cc1ccc2c(=O)n3c(nc2c1)C(Cc1ccc(O)cc1)NC(=O)c1cc2ccccc2cc1-3 (configuration not stated)	-11	-7	.	1	24	62*
CCN(Cc1ccccc1)S(=O)(=O)c1ccc(C(=O)N(CCCN(C)C)c2nc3cc(C)cc(C)c3s2)cc1	-26	40	90*	-1	2	100*
CC(C)c1ccc(NC(=O)Nc2nc(C(N)c3ccccc3)cs2)cc1 (configuration not stated)	-43	12	.	5	93*	110*
SMILES	KKLEB cytotox	CF NFkB block	TRPM1 prom inh	HIF-2a inh	Shn3 inh set2	Peg3 prom inh
CSc1ncccc1C(=O)NC1CCCc2c1cnn2-c1ccc(C)c(C)c1 (configuration not stated)	-8	24	12	-14	70	1
Cc1ccc(Cl)c(OCC(=O)Nc2ccccc2N2CCCCC2)c1	7	-2	4	0	10	23
O=C(CN1CCOCC1)N/N=C/c1c(O)ccc2ccccc12	1	15	1	-11	85	16
CN(C)CCNS(=O)(=O)c1ccc(N2CCN(c3ccc(F)cc3)CC2)c([N+](=O)[O-])c1	-15	15	8	11	52	63*
CCN1CCN(C2=C(NS(=O)(=O)c3ccc(Br)cc3)C(=O)c3ccccc3C2=O)CC1	1	25	90*	-33	-28	-8
O=C1C=C(C2CCCCC2)C(=O)c2ccccc21	18	71*	44	1	-40	12
Cc1ccc(NC(=O)c2cccs2)cc1[N+](=O)[O-]	10	-22	-28	-209	-13	-154
Cc1ccc(C)c(CN2CCC(CNC(=O)Nc3cccc(Cl)c3C)CC2)c1	-15	10	-15	12	20	13
Cc1nc(NC2=NCN(Cc3cccnc3)CN2)nc2ccccc12	12	-1	9	11	-17	18
CS(=O)(=O)c1nc([N+](=O)[O-])nn1CCCc1ccccc1	-44	90*	-1	18	-10	60*
O=C(CNC(=O)c1ccccc1)OC(C(=O)O)c1ccc(F)cc1 (configuration not stated)	7	0	.	0	7	0
Cc1ccc(S(=O)(=O)NCCC(=O)NNC(=O)c2ccccc2Cl)cc1C	-6	19	-1	-24	5	6
CCN(Cc1ccccc1)C(=O)CN1C(=O)NC(CC)(c2ccc(F)cc2)C1=O (configuration not stated)	-2	19	-10	9	-11	-11
COc1cc2ncnc(N[C@H](C)c3ccccc3)c2cc1OC	-1	-5	22	25	90*	12
COc1ccc(C2CC(c3ccccc3)=NN2C(=O)COC(=O)c2cnc(Cl)c(Cl)c2)cc1 (configuration not stated)	-7	13	11	2	-1	99*
Cc1onc(-c2ccccc2Cl)c1C(=O)N1CCC(Cc2ccccc2)CC1	-17	26	14	12	89*	21
CCOC(=O)/C(Sc1nc(-c2ccccc2)cc(-c2ccccc2)c1C#N)=C(\C)O	3	-24	-2	7	0	18
CCCCOc1cccc(C2/C(=C(/O)c3ccc4c(c3)CC(C)O4)C(=O)C(=O)N2CCN2CCOCC2)c1 (configuration not stated)	-15	-8	-8	1	-21	-9
Nc1nc(N)c2cc(Sc3cccc(C(F)(F)F)c3)ccc2n1	-18	38	.	27	84	107*
O=C1C=C(N2CCCCC2)c2ccccc2C1=O	-77*	100*	.	46*	46	100*
CN(C)Cc1csc(NC(=O)Nc2ccccc2-c2ccccc2)n1	-8	5	.	-3	5	9
Cc1ccc(NC(=O)Cn2c(O)c(N=NC(N)=S)c3ccccc32)cc1	-9	8	43	47*	64	22
ON=C1c2cc(OCCN3CCCCC3)ccc2-c2ccc(OCCN3CCCCC3)cc21	-3	-8	74*	-33	-9	111*
Cc1cccc(NC(=O)c2nc[nH]c2C(=O)NC2CCN(C(=O)OC(C)(C)C)CC2)c1	-5	-22	5	-1	-2	61*
